# Sampled rows, rich in hits. Any-hit rate of the full collection: about 10%.
# Six1-Eya2 blk: qHTS Assay for Inhibitors of the Six1/Eya2 Interaction. Homeobox protein SIX1 (Homo sapiens) + Protein phosphatase EYA2 (Homo sapiens), …. AlphaScreen GST-Six1/His-Eya2 binding, biochemical; hits give low values. activity change, % (test concentration not listed). hit rate 0.56% among 360,000. AID 651725, 2012; in the data active = activity change below about -65%; inconclusive = mostly about -30% to -63%
# Target sequence (O00167 whole entry, looked up): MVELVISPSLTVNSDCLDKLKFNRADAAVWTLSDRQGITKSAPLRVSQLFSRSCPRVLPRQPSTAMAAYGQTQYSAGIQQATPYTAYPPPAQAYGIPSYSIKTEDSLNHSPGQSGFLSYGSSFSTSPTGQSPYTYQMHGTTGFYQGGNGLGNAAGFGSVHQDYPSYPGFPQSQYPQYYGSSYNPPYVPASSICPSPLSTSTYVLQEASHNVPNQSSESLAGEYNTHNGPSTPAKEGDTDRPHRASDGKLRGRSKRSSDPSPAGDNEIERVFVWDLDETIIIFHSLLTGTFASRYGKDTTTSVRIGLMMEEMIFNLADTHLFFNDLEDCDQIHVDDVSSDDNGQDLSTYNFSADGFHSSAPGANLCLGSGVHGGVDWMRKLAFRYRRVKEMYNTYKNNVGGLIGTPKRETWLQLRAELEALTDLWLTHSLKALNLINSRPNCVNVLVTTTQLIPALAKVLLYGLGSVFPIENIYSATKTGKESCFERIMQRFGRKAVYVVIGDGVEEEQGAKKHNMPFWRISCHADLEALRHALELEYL
# Target sequence (Q15475 whole entry, looked up): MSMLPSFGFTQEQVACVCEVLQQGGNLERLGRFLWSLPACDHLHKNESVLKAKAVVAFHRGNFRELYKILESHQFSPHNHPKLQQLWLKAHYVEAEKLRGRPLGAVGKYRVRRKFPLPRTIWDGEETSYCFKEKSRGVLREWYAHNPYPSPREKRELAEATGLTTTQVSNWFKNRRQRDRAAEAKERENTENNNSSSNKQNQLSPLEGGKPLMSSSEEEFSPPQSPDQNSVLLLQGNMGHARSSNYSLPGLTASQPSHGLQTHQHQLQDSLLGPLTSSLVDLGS
#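 GST-Six1 + His-Eya2 (5X stock: 250/500 nM); Tris pH 8.0, 300 mM NaCl, 0.05% BSA, 0.02% Tween 20; GSH donor/Ni acceptor beads; 1 h 37 °C dark; AlphaScreen readout.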
# HP1b binding inh: HTS for Inhibitors of HP1-beta Chromodomain Interactions with Methylated Histone Tails; AlphaScreen HP1-beta / biotin-H3K9me3 peptide binding; hit rate 0.56% among 390,000; Potency, µM (top dose mostly 114 µM), hits mostly inhibitors; also: nearly all actives have a fitted effect of over 70% in size
#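 Compound inhibition of the preformed complex between 50 nM HP1-beta and 50 nM biotinylated H3K9me3 peptide was read by AlphaScreen. Buffer was PBS pH 7.4 with 0.01% Tween-20. Incubations ran 30 min at room temperature, with 10 ug/mL donor/acceptor beads.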
# JMJD2A Tudor: qHTS Assay for Inhibitors of JMJD2A-Tudor Domain | AlphaScreen JMJD2A-Tudor / H3K4me3 peptide binding | Potency, µM (highest dose often 114 µM), actives largely listed as inhibitors | hit rate 4.4% among 390,000; also: nearly all actives have a fitted effect of over 50% in size
# G9a inh: qHTS Assay for Inhibitors of Histone Lysine Methyltransferase G9a | AID 504332, 2011 | G9a H3K9 monomethylation, AlphaScreen, 2 h | hit rate 8.8% among 350,000 | Histone-lysine N-methyltransferase EHMT2 (Homo sapiens), Q96KQ7 | Potency, µM (top dose mostly 102 µM), hits mostly inhibitors; also: nearly all actives have a fitted effect of over 75% in size
#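 Quantitative HTS format: methyltransferase activity on a biotin-tagged H3K9 peptide is measured by AlphaScreen, using a rabbit anti-monomethyl-H3K9 antibody with streptavidin donor and anti-IgG acceptor beads. Final levels are 20 nM enzyme, 500 nM peptide, 20 uM SAM; 2 h RT.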
# BAZ2B inh: qHTS Assay for Inhibitors of BAZ2B. AlphaScreen BAZ2B-H3K14Ac peptide displacement. Bromodomain adjacent to zinc finger domain protein 2B (Homo sapiens), Q9UIF8. hit rate 4.4% among 360,000. Potency, µM (highest dose often 114 µM), actives largely listed as inhibitors; also: nearly all actives have a fitted effect of over 60% in size
#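 In this displacement format the biotinylated H3(5-23) peptide acetylated at Lys14 serves as ligand at 50 nM, with BAZ2B at 50 nM in PBS pH 7.4 containing 0.01% Tween-20. Donor and acceptor beads are 10 ug/mL final.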
# CtBP-E1A inh: qHTS Assay for Inhibitors of the CtBP/E1A Interaction. hit rate 0.49% among 340,000. activity change, % (no concentration beside the values). CtBP / adenovirus E1A interaction (AlphaScreen). AlphaScreen GST-E1A/His-CtBP binding, 1536-well; hits give low values; in the data active = activity change below about -65%; inconclusive = mostly about -30% to -63%
#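 Steps: dispense buffer (Tris pH 8.0, NaCl 300 mM, TCEP 1 mM, BSA, Tween 20); add 5X protein mix (GST-E1A, His-CtBP, 125 nM each); pin 23 nL compound; 2 h at 37 °C, dark; add 5X beads (50 ug/mL); 1 h; read.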
# Numbers stand for hits; i = inactive; ? = inconclusive; nt = no result given; [ ] = dose if it differs, or a comment. Unless noted, calls follow the shape of the dose curve; as a rule, active = well fitted inhibition curve with a large enough effect; inconclusive = small, poorly fitted or top-dose-only effect; inactive = no such curve, though single readings can be large or run the other way.
SMILES,Six1-Eya2 blk,HP1b binding inh,JMJD2A Tudor,G9a inh,BAZ2B inh,CtBP-E1A inh
O=C(NC(=S)Nc1ccccc1O)c1ccc(-c2ccc(Cl)cc2)o1,i,i,i[11.4 µM],i[2.33 µM],i,i
O=C(NNC(=S)NC(=O)c1ccccc1[N+](=O)[O-])c1ccccc1,i,i,i,?,i,i
O=C(O)c1ccccc1NS(=O)(=O)c1cccc(C(F)(F)F)c1,i,i,i,i[2.33 µM],i,i
Oc1ccc(N=Cc2ccc(O)c(O)c2)cc1,?,?,56.2µM,1.26µM,44.7µM,i
CCN(CC)c1ccc(CC(=O)NC(C)Cc2ccccc2)cc1 (centres undefined),i,i,i,i,?,i
CCOC(=O)c1c(-c2ccc(C)cc2)csc1NC(=O)c1nc(SC(C)C)ncc1Cl,nt,i,i,13µM,i,nt
O=c1nc(N/N=C/c2ccccn2)cn[nH]1,-91,i,18µM,i,2.5µM,-91
CO/N=C(\C(=O)N[C@@H]1C(=O)N2C(C(=O)[O-])=C(C[n+]3cccc4c3CCC4)CS[C@H]12)c1csc(N)n1,nt,nt,nt,i[12.7 µM],nt,nt
O=S(=O)(Nc1ccccc1Cl)c1ccc2[nH]c(=S)oc2c1,i,i,i,7.1µM,?,i
Cc1ccc(-c2noc(-c3cccnc3NCc3ccc(Cl)cc3)n2)cc1,nt,i,i,?,i,nt
Cc1cc(OCCn2cncn2)ccc1[N+](=O)[O-],i,i,i,nt,i,i
Cc1cc(C)cc(N2C(=O)CS(=O)(=O)C23C(=O)N(Cc2ccccc2)c2ccccc23)c1 (centres undefined),nt,i,i,i,i,nt
O=C(NN1C(=O)/C(=C/c2ccc(O)cc2)SC1=S)c1ccccc1O,i,?,50µM,?,40µM,nt
CCOC(=O)C(C)N1C(=O)S/C(=C/c2cc(C)n(-c3ccccn3)c2C)C1=O (centres undefined),i,i,56µM,i[12.7 µM],?,i
CCOc1ccc(C2C(C(N)=O)=C(C)Nc3nc(SCc4ccccc4F)nn32)cc1 (centres undefined),nt,i,i,i,i,nt
COc1ccc(NC(=O)CN(C)CC(=O)Nc2cccc(C(C)=O)c2)cc1,i,?,10µM,4.5µM,35µM,i
COc1ccc(C2=NN3C(C2)c2ccccc2OC3c2cccs2)cc1 (centres undefined),i,i,i,40µM,?,i
CC(=O)c1cc2c(cc1NC(=O)CCCC(=O)O)OCO2,i,i,i,i,i,i
CC1=C(C(=O)Nc2ccc(Cl)cc2)C(C(C)C)n2nc(SCc3cccc(C)c3)nc2N1 (centres undefined),nt,i,i,i,i,nt
COc1cccc(C2/C(=C(/O)c3ccccc3)C(=O)C(=O)N2CCCC(=O)O)c1 (centres undefined),i,i,50µM,?,?,i
c1ccc(OCCOCCN2CCN(C(c3ccccc3)c3ccccc3)CC2)cc1,i,?,0.891µM,10µM,50.1µM,i
COC(=O)c1ccc(/C=C(\C#N)C(=O)NC(C)c2ccccc2)cc1 (centres undefined),i,i,i,50µM,i,i
CCOC(=O)c1sc(NC(=O)c2ccc(S(=O)(=O)N3CCCCC3)cc2)nc1-c1ccccc1,i,i,i,i,i,i
C#CCOc1ccc(/C=C2/C(=O)ON=C2C)cc1Cl,i,i,12.6µM,35.5µM,i,i
Cc1ccc(NC2c3ncccc3C(=O)N2Cc2ccc(F)cc2)cc1 (centres undefined),i,i,i,?,i,i
SMILES,Six1-Eya2 blk,HP1b binding inh,JMJD2A Tudor,G9a inh,BAZ2B inh,CtBP-E1A inh
CCOC(=O)c1cc(-c2ccc(/C=C3/C(=O)NC(=O)C(C#N)=C3C)o2)ccc1Cl,i,39.8µM,56.2µM,35.5µM,50.1µM,i
COc1cc2c(ccc3cc(OC)c(OC)c(O)c32)cc1O,?,?,10µM,?,7.08µM,i
CCc1n[nH]c(=S)n1/N=C/c1cccc2ccccc12,i,i,?,1.6µM,i,i
CC(C)C[C@H](N)CSSC[C@@H](N)CC(C)C,nt,nt,nt,16µM,nt,nt
COC(=O)c1ccc(NC(=O)CSc2cn(CC(=O)N3CCCCCC3)c3ccccc23)cc1,nt,i,i,i,i,nt
Cc1sc(NC(=O)CCC(=O)O)c(C(N)=O)c1-c1ccccc1,i,?,?,10µM,i,i
N#C/C(=C\c1coc2ccc(O)cc2c1=O)C(=O)Nc1nc2ccccc2s1,-75,?,63µM,?,?,-87
COc1cc2c(cc1NC(=O)C(C)Sc1cccc[n+]1[O-])oc1ccccc12 (centres undefined),i,i,i,?,i,i
CCN1CCN(c2ccc(S(=O)(=O)N3CCCCC3)cc2NC(=O)Cc2ccccc2F)CC1,i,i,i,?,i,i
CO/C([O-])=N/c1c[n+](-c2ccc(C)cc2)no1,i,i,i,20µM,i,i
Fc1c(F)c(F)c(/C=N/NC(=S)Nc2cccnc2)c(F)c1F,i,i,i,i[12.7 µM],i,i
O=C(c1cccs1)N1CCCc2cc(NS(=O)(=O)c3ccc(F)cc3)ccc21,nt,i,i,i,i,nt
O=C(Oc1cccc2cccnc12)c1ccc(N2C(=O)C3C4CCC(C4)C3C2=O)cc1 (centres undefined),-88.8,i,?,i,50.1µM,?
CN1/C(=C/c2cc[n+](C)c3ccccc23)C=Cc2ccccc21,?,?,28µM,35µM,28µM,i
CCN(CC(=O)Nc1ccc(OC)cc1)C(=O)Cc1cccs1,i,i,?,i[0.501 µM],50µM,i
Cc1cc(CN(C)C(=O)c2ccc(OC3CCN(Cc4ccccn4)CC3)cc2)on1,i,i,i,50µM,i,i
COc1cc(/C=C2\SC(c3ccc(C)cc3)=NC2=O)cc(OC)c1O,i,13µM,56µM,?,35µM,?
O=c1oc2cc(O)ccc2cc1-c1nc(-c2ccc(Cl)c(Cl)c2)cs1,nt,i,i,i,i,nt
O=C(O)c1ccc(/C=N/NC(=O)c2ccc(CN3c4cccc5cccc(c45)S3(=O)=O)cc2)cc1,i,i,?,i,50µM,i
Cc1cc(C)cc(C(=O)Nc2c(C(=O)Nc3ccccc3F)oc3ccccc23)c1,nt,i,i,i,i,nt
CCCn1c(SCC(O)c2cccc(OC)c2)nc2ccccc21 (centres undefined),nt,i,i,i,i,nt
O=C(CSc1c2c(nc3ccccc13)CCCC2)NCc1ccco1,i,i,i,?,i,i
COc1ccc(C(=O)NC(=S)NNC(=O)Cc2cccs2)cc1,i,i,?,11µM,i,i
O=C1CN(C(=O)c2ccc(Br)o2)C(c2ccccc2)c2cc(Cl)ccc2N1 (centres undefined),i,i,i,56µM,?,i
COCCNC(=O)Cn1c(=O)c2cccn2c2ccc(F)cc21,nt,i,?,i,i,nt
Cc1ccc(-c2nc3ccccc3o2)cc1NC(=S)NC(=O)c1cc2ccccc2o1,i,i,i,50.1µM,i,i
CC[C@H](C)[C@@H]1NC(=O)c2cc([N+](=O)[O-])cc(F)c2NCCCC[C@@H](C(N)=O)NC(=O)[C@H](CCCCN)NC1=O,i,i,i,?,i,nt

# Compound activity: PubChem BioAssay, National Center for Advancing Translational Sciences (NCATS)
